{"source": "PubChem BioAssay (NCATS)", "key": {"[1]": {"test": "Primary qHTS for Vero E6 cytotoxicity: counterscreen for inhibitors of SARS-S pseudo-typed particle cell entry (AID 1479150); further: potency means the concentration at half of the fitted maximal effect"}, "[2]": {"test": "Confirmatory qHTS for VERO E6 Cytotoxicity Assay: Counterscreen for SARS-CoV-2 CPE Assay (AID 1508605); further: nearly all actives have a fitted effect of over 60% in size; further: potency means the concentration at half of the fitted maximal effect"}, "[3]": {"test": "Confirmatory qHTS for activators (rescue) of SARS-CoV-2 Cytopathic Effect (CPE) (AID 1508606); further: nearly all actives have a fitted effect of over 70% in size; further: potency means the concentration at half of the fitted maximal effect"}, "[4]": {"test": "Primary qHTS for Huh7 cytotoxicity: counterscreen for inhibitors of MERS-S pseudotyped particle cell entry (AID 1479147)"}, "[5]": {"test": "Primary qHTS for inhibitors of MERS-S pseudo-typed particle cell entry (AID 1479149); further: nearly all actives have a fitted effect of over 60% in size; further: potency means the concentration at half of the fitted maximal effect"}}, "note": "Records with an inconclusive call do not appear. A call without a number means that no potency is given here. Calls of active or inactive are those of the source. The call rests on the fitted dose curve."}
{"compound": "CC1=CC(=O)c2ccccc2C1=O", "values": [{"measurement": "Potency", "setting": "[1]", "value": "inactive"}]}
{"compound": "CCN(CC)CCNc1ccc(CO)c2sc3ccccc3c(=O)c12", "values": [{"measurement": "Potency", "setting": "[2]", "value": "10 µM (active)"}, {"measurement": "Potency", "setting": "[3]", "value": "inactive"}]}
{"compound": "O=c1[nH]c2ccccc2n1CCCN1CCN(C(c2ccccc2)c2ccccc2)CC1", "values": [{"measurement": "Potency", "setting": "[4]", "value": "inactive"}, {"measurement": "Potency", "setting": "[1]", "value": "inactive"}, {"measurement": "Potency", "setting": "[3]", "value": "11.2 µM (active)"}]}
{"compound": "Fc1ccc(C(c2ccc(F)cc2)N2CCN(C/C=C/c3ccccc3)CC2)cc1", "values": [{"measurement": "Potency", "setting": "[4]", "value": "inactive"}, {"measurement": "Potency", "setting": "[1]", "value": "inactive"}, {"measurement": "Potency", "setting": "[2]", "value": "inactive"}, {"measurement": "Potency", "setting": "[3]", "value": "11.2 µM (active)"}]}
{"compound": "O=C(CCC1CCN(Cc2ccccc2)CC1)c1ccc2c(c1)NCCCC2", "values": [{"measurement": "Potency", "setting": "[1]", "value": "inactive"}, {"measurement": "Potency", "setting": "[2]", "value": "inactive"}]}
{"compound": "CCCCN(CCCC)CCC(O)c1cc2c(Cl)cc(Cl)cc2c2cc(C(F)(F)F)ccc12", "note": "(configuration not stated)", "values": [{"measurement": "Potency", "setting": "[4]", "value": "inactive"}, {"measurement": "Potency", "setting": "[1]", "value": "inactive"}, {"measurement": "Potency", "setting": "[3]", "value": "3.55 µM (active)"}]}
{"compound": "NC(=O)C1(N2CCCCC2)CCN(CCCN2c3ccccc3CCc3ccc(Cl)cc32)CC1", "values": [{"measurement": "Potency", "setting": "[5]", "value": "12.6 µM (active)"}]}
{"compound": "CCC(C)(C)c1ccc(CC(C)CN2C[C@@H](C)O[C@@H](C)C2)cc1", "note": "(some centres not stated)", "values": [{"measurement": "Potency", "setting": "[1]", "value": "inactive"}]}
{"compound": "CCC(=O)c1ccc2c(c1)N(CCCN(C)C)c1ccccc1S2", "values": [{"measurement": "Potency", "setting": "[1]", "value": "inactive"}, {"measurement": "Potency", "setting": "[2]", "value": "inactive"}, {"measurement": "Potency", "setting": "[3]", "value": "11.2 µM (active)"}]}
{"compound": "COC(=O)C1=C(C)NC(C)=C(C(=O)O[C@@H]2CCCN(Cc3ccccc3)C2)[C@@H]1c1cccc([N+](=O)[O-])c1", "values": [{"measurement": "Potency", "setting": "[2]", "value": "11.2 µM (active)"}, {"measurement": "Potency", "setting": "[3]", "value": "inactive"}]}
{"compound": "CCN(CC)CCOc1ccc(/C(=C(\\Cl)c2ccccc2)c2ccccc2)cc1", "values": [{"measurement": "Potency", "setting": "[1]", "value": "inactive"}]}
{"compound": "CN1CCN(CCCN2c3ccccc3Sc3ccc(S(=O)(=O)N(C)C)cc32)CC1", "values": [{"measurement": "Potency", "setting": "[2]", "value": "inactive"}]}
{"compound": "CCCN(CCC)C(=O)C(CCC(=O)OCCCN1CCN(CCOC(=O)Cc2c(C)n(C(=O)c3ccc(Cl)cc3)c3ccc(OC)cc23)CC1)NC(=O)c1ccccc1", "note": "(configuration not stated)", "values": [{"measurement": "Potency", "setting": "[4]", "value": "inactive"}, {"measurement": "Potency", "setting": "[1]", "value": "inactive"}, {"measurement": "Potency", "setting": "[2]", "value": "inactive"}, {"measurement": "Potency", "setting": "[3]", "value": "10 µM (active)"}]}
{"compound": "CC(C)OC(=O)C(C(=O)OC(C)C)=C1SC=CS1", "values": [{"measurement": "Potency", "setting": "[5]", "value": "inactive"}, {"measurement": "Potency", "setting": "[1]", "value": "inactive"}]}
{"compound": "CCCCC1C(=O)N(c2ccccc2)N(c2ccc(O)cc2)C1=O", "note": "(configuration not stated)", "values": [{"measurement": "Potency", "setting": "[1]", "value": "22.4 µM (active)"}]}
{"compound": "CN(C(=O)CN(CCO)CC(=O)N(C)C(C)(C)Cc1ccccc1)C(C)(C)Cc1ccccc1", "values": [{"measurement": "Potency", "setting": "[1]", "value": "inactive"}]}
